Data from PubChem BioAssay (EPA / NIEHS).
Records with an inconclusive call do not appear. Calls of active or inactive are those of the source. Rule for the calls: active = hit-call score of the fitted dose curve at least 0.9, where 1 is the maximum; inconclusive = response in the unintended direction; inactive = score below 0.9.

Molecular target: Bile acid receptor (Homo sapiens) (UniProt Q96RI1)
Assay: ATG_FXR_TRANS: Attagene TRANS-FACTORIAL HepG2 Assay for Farnesoid X Receptor (FXR) (AID 2282979);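 note: hits raise reporter mRNA above DMSO so AC50 marks FXR activation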
Details: HepG2 Attagene TRANS FXR-GAL4 reporter transcription
In short: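 Reporter transcripts from transfected HepG2 cells were measured 24 h after dosing, using RT-PCR with capillary electrophoresis of 6-FAM-labelled fragments. The read-out reflects activity of exogenous FXR-Gal4 chimera on GAL4-UAS units, with induction relative to DMSO.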

Sequence of Bile acid receptor (Homo sapiens) (Q96RI1 whole entry, looked up): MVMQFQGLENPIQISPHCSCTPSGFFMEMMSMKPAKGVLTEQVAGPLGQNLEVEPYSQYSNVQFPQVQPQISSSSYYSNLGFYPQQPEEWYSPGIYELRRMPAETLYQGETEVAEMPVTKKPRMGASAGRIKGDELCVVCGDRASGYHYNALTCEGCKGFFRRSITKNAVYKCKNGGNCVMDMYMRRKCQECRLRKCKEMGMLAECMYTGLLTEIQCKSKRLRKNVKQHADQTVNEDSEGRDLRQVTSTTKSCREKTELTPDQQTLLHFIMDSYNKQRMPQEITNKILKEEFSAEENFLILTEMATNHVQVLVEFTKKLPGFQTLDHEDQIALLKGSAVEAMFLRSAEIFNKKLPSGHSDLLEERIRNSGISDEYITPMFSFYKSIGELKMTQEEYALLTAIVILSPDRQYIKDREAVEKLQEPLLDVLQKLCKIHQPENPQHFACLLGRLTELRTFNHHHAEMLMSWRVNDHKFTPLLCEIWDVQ

Row | SMILES | outcome | AC50
1 | CCOC(=O)[C@@H](C)Oc1ccc(Oc2nc3ccc(Cl)cc3o2)cc1 | inactive | –
2 | CCCCCCCCCCCCCCCC(=O)OC/C=C(C)/C=C/C=C(C)/C=C/C1=C(C)CCCC1(C)C | inactive | –
3 | CSc1c(Cl)c(Cl)c(Cl)c(Cl)c1Cl | inactive | –
4 | CC(C)(C)OC(=O)c1ccc(O)cc1 | inactive | –
5 | Cc1cc(S(=O)(=O)O)ccc1N=Nc1c(O)ccc2ccccc12 | inactive | –
6 | C[C@H]1C[C@@H](O)CC(C)(C)C1 | inactive | –
7 | CCCCCCCCCCCCN1CCCCCC1=O | inactive | –
8 | Cc1ccc(S(=O)(=O)Oc2ccc(N=Nc3ccc(-c4ccc(N=Nc5c(O)ccc6cc(S(=O)(=O)O)cc(S(=O)(=O)O)c56)c(C)c4)cc3C)cc2)cc1 | inactive | –
9 | Cc1cc(CCC(=O)OCCOCCOCCOC(=O)CCc2cc(C)c(O)c(C(C)(C)C)c2)cc(C(C)(C)C)c1O | inactive | –
10 | C=CC(C)(O)CCC=C(C)C (stereo not drawn) | inactive | –
11 | C[Si](C)(C)O[Si](C)(C)C | inactive | –
12 | CCCCC(CC)COC(=O)c1ccc(O)cc1 (stereo not drawn) | inactive | –
13 | CN(C)CCOc1ccc(/C(=C(/CCCl)c2ccccc2)c2ccccc2)cc1 | inactive | –
14 | Nc1ccc2cc(S(=O)(=O)O)cc(O)c2c1N=Nc1ccccc1C(F)(F)F | inactive | –
15 | CCc1cc(Cc2cc(CC)cc(C(C)(C)C)c2O)c(O)c(C(C)(C)C)c1 | inactive | –
16 | O=C(Nc1ccc([N+](=O)[O-])cc1)Nc1ccc([N+](=O)[O-])cc1 (tested in a mixture with another compound) | inactive | –
17 | O=C(Nc1ccc2c(c1)Cc1ccccc1-2)C(F)(F)F | inactive | –
18 | COC(=O)c1ccc(OC)cc1 | inactive | –
19 | CCCCCCC(O)CCCCCCCCCCC(=O)O (stereo not drawn) | inactive | –

Row | SMILES | outcome | AC50
20 | O=C(O)COCC(=O)O | inactive | –
21 | OCc1cccc(Oc2ccccc2)c1 | inactive | –
22 | CN(C)CCOC(C)(c1ccccc1)c1ccccn1 (stereo not drawn) | inactive | –
23 | COS(=O)(=O)O | inactive | –
24 | [Cl][Au]([Cl])[Cl] | inactive | –
25 | O=C(O)CCCCCCCCC(=O)O | inactive | –
26 | Oc1ccc2cc(SSc3ccc4cc(O)ccc4c3)ccc2c1 | inactive | –
27 | CC(C)(C)C1=CC(=O)C(C(C)(C)C)=CC1=O | inactive | –
28 | COc1ccc(CCC(C)=O)cc1 | inactive | –
29 | CC(C)C[C@H](NC(=O)OCC1c2ccccc2-c2ccccc21)C(=O)O | inactive | –
30 | O=[N+]([O-])c1ccc(O)cc1C(F)(F)F | inactive | –
31 | O=C(O)c1ccc(O)cc1 | inactive | –
32 | CC1C2CC(CC2C2CCCC(O)C2)C1(C)C (stereo not drawn) | – | 58.4 µM (active)
33 | CC1(C)C2=CCCC(C)(C)[C@]23CC[C@H]1C3 | inactive | –
34 | OCc1ccc(Cl)cc1Cl | inactive | –
35 | CC1(C)COCN1 | inactive | –
36 | CCOC(=O)CN | inactive | –
37 | CCCCCCC(C)Nc1ccc(Nc2ccccc2)cc1 (stereo not drawn) | inactive | –
38 | CC/C=C\CC/C=C/CO | inactive | –
